Test results taken from article PMC8384837, “Expanding the binding specificity for RNA recognition by a PUF domain”.
Substitutions are numbered along the chain they refer to.

Columns and labels:
Experiment in all cases: yeast three-hybrid, YBZ-1, SC-Leu-His + 0.5 mM 3-AT, 4 days
Details in all cases: tags: N-Gal4 AD-HA kept; label: inside an RPR1-promoter hybrid RNA with tandem MS2 sites; ssRNA
[1] = biological target: PUM1 PUF domain R4-DHQ (Homo sapiens, UniProt Q14671 828-1176, N971D)
How it was run: (§1)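 Matching RNA elements and Pumilio-1 PUF domain libraries, randomized at the three base-contacting residues of every repeat, were co-expressed from a centromeric plasmid in strain YBZ-1 (LexA–MS2 coat fusion, HIS3 reporter). The repeat regions were PCR-amplified and Illumina-sequenced from cells grown four days on SC-Leu (input) or SC-Leu-His + 0.5 mM 3-AT (selection). The interaction score is the log change in variant frequency from input to selection. It is computed in log2, with a pseudocount of 1 for absent variants.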

[2] = biological target: PUM1 PUF domain R4-CRG (Homo sapiens, UniProt Q14671 828-1176, N971C;H972R;Q975G)
How it was run: as §1

[3] = biological target: PUM1 PUF domain R4-HNL (Homo sapiens, UniProt Q14671 828-1176, N971H;H972N;Q975L)
How it was run: as §1

[4] = biological target: PUM1 PUF domain R4-DWS (Homo sapiens, UniProt Q14671 828-1176, N971D;H972W;Q975S)
How it was run: as §1

[5] = biological target: T1, PUM1 PUF domain R6-CFR (Homo sapiens, UniProt Q14671 828-1176, N1043C;Y1044F;Q1047R)
T1 sequence: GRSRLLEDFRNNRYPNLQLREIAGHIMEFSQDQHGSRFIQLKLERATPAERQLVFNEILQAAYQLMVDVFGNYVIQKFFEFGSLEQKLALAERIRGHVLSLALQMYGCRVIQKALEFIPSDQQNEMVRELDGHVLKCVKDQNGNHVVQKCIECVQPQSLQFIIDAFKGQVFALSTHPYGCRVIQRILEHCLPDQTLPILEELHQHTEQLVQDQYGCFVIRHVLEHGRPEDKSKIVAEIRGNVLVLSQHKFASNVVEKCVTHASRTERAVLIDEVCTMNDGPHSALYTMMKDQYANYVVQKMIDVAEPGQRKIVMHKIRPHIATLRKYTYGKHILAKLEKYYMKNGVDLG
How it was run: as §1

[6] = biological target: PUM1 PUF domain R3-WFS (Homo sapiens, UniProt Q14671 828-1176, C935W;R936F;Q939S)
How it was run: as §1

[7] = biological target: PUM1 PUF domain R5-RHA (Homo sapiens, UniProt Q14671 828-1176, C1007R;R1008H;Q1011A)
How it was run: as §1

[8] = biological target: PUM1 PUF domain R5-LYS (Homo sapiens, UniProt Q14671 828-1176, C1007L;R1008Y;Q1011S)
How it was run: as §1

[9] = biological target: PUM1 PUF domain R5-GVQ (Homo sapiens, UniProt Q14671 828-1176, C1007G;R1008V)
How it was run: as §1

[10] = biological target: PUM1 PUF domain R5-KPV (Homo sapiens, UniProt Q14671 828-1176, C1007K;R1008P;Q1011V)
How it was run: as §1

[11] = biological target: PUM1 PUF domain R5-RKG (Homo sapiens, UniProt Q14671 828-1176, C1007R;R1008K;Q1011G)
How it was run: as §1

[12] = biological target: PUM1 PUF domain R5-SRK (Homo sapiens, UniProt Q14671 828-1176, C1007S;Q1011K)
How it was run: as §1

[13] = biological target: T2, PUM1 PUF domain R6-LFG (Homo sapiens, UniProt Q14671 828-1176, N1043L;Y1044F;Q1047G)
T2 sequence: T1 sequence with C216L, R220G
How it was run: as §1

[14] = biological target: PUM1 PUF domain R1-KYQ (Homo sapiens, UniProt Q14671 828-1176, S863K;R864Y)
How it was run: as §1

[15] = biological target: PUM1 PUF domain R4-VGY (Homo sapiens, UniProt Q14671 828-1176, N971V;H972G;Q975Y)
How it was run: as §1

[16] = biological target: PUM1 PUF domain R5-PLD (Homo sapiens, UniProt Q14671 828-1176, C1007P;R1008L;Q1011D)
How it was run: as §1

[17] = biological target: PUM1 PUF domain R8-GFR (Homo sapiens, UniProt Q14671 828-1176, N1122G;Y1123F;Q1126R)
How it was run: as §1

[18] = biological target: PUM1 PUF domain R3-LYE (Homo sapiens, UniProt Q14671 828-1176, C935L;R936Y;Q939E)
How it was run: as §1

[19] = biological target: PUM1 PUF domain R5-SRV (Homo sapiens, UniProt Q14671 828-1176, C1007S;Q1011V)
How it was run: as §1

[20] = biological target: PUM1 PUF domain R5-ESE (Homo sapiens, UniProt Q14671 828-1176, C1007E;R1008S;Q1011E)
How it was run: as §1

Chain of PUM1 PUF domain R4-DWS (Q14671 828-1176 N971D/H972W/Q975S): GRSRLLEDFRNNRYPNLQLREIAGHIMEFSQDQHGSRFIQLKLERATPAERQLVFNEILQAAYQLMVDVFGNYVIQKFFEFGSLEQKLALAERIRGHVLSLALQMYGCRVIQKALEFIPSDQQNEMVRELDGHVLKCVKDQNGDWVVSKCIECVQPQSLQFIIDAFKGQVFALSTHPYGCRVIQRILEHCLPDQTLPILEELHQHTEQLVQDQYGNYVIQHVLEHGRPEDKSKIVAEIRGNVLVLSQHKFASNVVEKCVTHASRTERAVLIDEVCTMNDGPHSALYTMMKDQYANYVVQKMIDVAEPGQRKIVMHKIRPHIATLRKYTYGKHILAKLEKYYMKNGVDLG
Chain of PUM1 PUF domain R5-RHA (Q14671 828-1176 C1007R/R1008H/Q1011A): as the sequence (Q14671 828-1176 N971D/H972W/Q975S) above, with D144N, W145H, S148Q, C180R, R181H, Q184A counted along it
Chain of PUM1 PUF domain R4-CRG (Q14671 828-1176 N971C/H972R/Q975G): as the sequence (Q14671 828-1176 N971D/H972W/Q975S) above, with D144C, W145R, S148G counted along it
Chain of PUM1 PUF domain R4-HNL (Q14671 828-1176 N971H/H972N/Q975L): as the sequence (Q14671 828-1176 N971D/H972W/Q975S) above, with D144H, W145N, S148L counted along it
Chain of PUM1 PUF domain R5-GVQ (Q14671 828-1176 C1007G/R1008V): as the sequence (Q14671 828-1176 N971D/H972W/Q975S) above, with D144N, W145H, S148Q, C180G, R181V counted along it
Chain of PUM1 PUF domain R5-LYS (Q14671 828-1176 C1007L/R1008Y/Q1011S): as the sequence (Q14671 828-1176 N971D/H972W/Q975S) above, with D144N, W145H, S148Q, C180L, R181Y, Q184S counted along it
Chain of PUM1 PUF domain R4-DHQ (Q14671 828-1176 N971D): as the sequence (Q14671 828-1176 N971D/H972W/Q975S) above, with W145H, S148Q counted along it
Chain of PUM1 PUF domain R4-VGY (Q14671 828-1176 N971V/H972G/Q975Y): as the sequence (Q14671 828-1176 N971D/H972W/Q975S) above, with D144V, W145G, S148Y counted along it
Chain of PUM1 PUF domain R1-KYQ (Q14671 828-1176 S863K/R864Y): as the sequence (Q14671 828-1176 N971D/H972W/Q975S) above, with S36K, R37Y, D144N, W145H, S148Q counted along it
Chain of PUM1 PUF domain R5-ESE (Q14671 828-1176 C1007E/R1008S/Q1011E): as the sequence (Q14671 828-1176 N971D/H972W/Q975S) above, with D144N, W145H, S148Q, C180E, R181S, Q184E counted along it

## GGCUAGAACUAGUGGAUCCCCCGGCGCCCGGCGGCUCGAGCCCGGGUAAGUGUAUAUAGUCUGCAUGCCGCCGGGCGCCAUGCCUGCAGGUCGACUCUAGAAAACAUG
[1]
  binding signal: 5.32 log2 enrichment (interaction score)
[2]
  binding signal: 1.29 log2 enrichment (interaction score)
[3]
  binding signal: 3.45 log2 enrichment (interaction score)
[4]
  binding signal: 5.96 log2 enrichment (interaction score)

## GGCUAGAACUAGUGGAUCCCCCGGCGCCCGGCGGCUCGAGCCCGGGUAAGUGCAAAUAGUCUGCAUGCCGCCGGGCGCCAUGCCUGCAGGUCGACUCUAGAAAACAUG
[5]
  binding signal: 6.28 log2 enrichment (interaction score)

## GGCUAGAACUAGUGGAUCCCCCGGCGCCCGGCGGCUCGAGCCCGGGUAAGUGUAAUUAGUCUGCAUGCCGCCGGGCGCCAUGCCUGCAGGUCGACUCUAGAAAACAUG
[6]
  binding signal: 2.63 log2 enrichment (interaction score)

## GGCUAGAACUAGUGGAUCCCCCGGCGCCCGGCGGCUCGAGCCCGGGUAAGUGUUAAUAGUCUGCAUGCCGCCGGGCGCCAUGCCUGCAGGUCGACUCUAGAAAACAUG
[7]
  binding signal: 5.76 log2 enrichment (interaction score)
[8]
  binding signal: 3.82 log2 enrichment (interaction score)
[9]
  binding signal: 2.71 log2 enrichment (interaction score)
[10]
  binding signal: 1.4 log2 enrichment (interaction score)
[11]
  binding signal: 2.88 log2 enrichment (interaction score)
[12]
  binding signal: 5.28 log2 enrichment (interaction score)

## GGCUAGAACUAGUGGAUCCCCCGGCGCCCGGCGGCUCGAGCCCGGGUAAGUGAAAAUAGUCUGCAUGCCGCCGGGCGCCAUGCCUGCAGGUCGACUCUAGAAAACAUG
[5]
  binding signal: 4.42 log2 enrichment (interaction score)
[13]
  binding signal: 5.7 log2 enrichment (interaction score)

## GGCUAGAACUAGUGGAUCCCCCGGCGCCCGGCGGCUCGAGCCCGGGUAAGUGUCAAUAGUCUGCAUGCCGCCGGGCGCCAUGCCUGCAGGUCGACUCUAGAAAACAUG
[7]
  binding signal: 5.53 log2 enrichment (interaction score)
[10]
  binding signal: 3.85 log2 enrichment (interaction score)
[11]
  binding signal: 2 log2 enrichment (interaction score)
[12]
  binding signal: 2.72 log2 enrichment (interaction score)

## GGCUAGAACUAGUGGAUCCCCCGGCGCCCGGCGGCUCGAGCCCGGGUAAGUGUAAAUCGUCUGCAUGCCGCCGGGCGCCAUGCCUGCAGGUCGACUCUAGAAAACAUG
[14]
  binding signal: 4.96 log2 enrichment (interaction score)

## GGCUAGAACUAGUGGAUCCCCCGGCGCCCGGCGGCUCGAGCCCGGGUAAGUGUAAAUAGUCUGCAUGCCGCCGGGCGCCAUGCCUGCAGGUCGACUCUAGAAAACAUG
[7]
  binding signal: 2.93 log2 enrichment (interaction score)
[2]
  binding signal: 4.02 log2 enrichment (interaction score)
[4]
  binding signal: 2.39 log2 enrichment (interaction score)
[8]
  binding signal: 3.11 log2 enrichment (interaction score)
[15]
  binding signal: 2.38 log2 enrichment (interaction score)
[5]
  binding signal: 4.59 log2 enrichment (interaction score)
[16]
  binding signal: 2.61 log2 enrichment (interaction score)
[17]
  binding signal: 4.66 log2 enrichment (interaction score)
[18]
  binding signal: 3.76 log2 enrichment (interaction score)
[11]
  binding signal: 0.47 log2 enrichment (interaction score)
[19]
  binding signal: 0.54 log2 enrichment (interaction score)
[12]
  binding signal: 3.38 log2 enrichment (interaction score)

## GGCUAGAACUAGUGGAUCCCCCGGCGCCCGGCGGCUCGAGCCCGGGUAAGUGUACAUAGUCUGCAUGCCGCCGGGCGCCAUGCCUGCAGGUCGACUCUAGAAAACAUG
[1]
  binding signal: 2.4 log2 enrichment (interaction score)
[3]
  binding signal: 2.04 log2 enrichment (interaction score)
[4]
  binding signal: 2.51 log2 enrichment (interaction score)

## GGCUAGAACUAGUGGAUCCCCCGGCGCCCGGCGGCUCGAGCCCGGGUAAGCGUAAAUAGUCUGCAUGCCGCCGGGCGCCAUGCCUGCAGGUCGACUCUAGAAAACAUG
[17]
  binding signal: 4.51 log2 enrichment (interaction score)

## GGCUAGAACUAGUGGAUCCCCCGGCGCCCGGCGGCUCGAGCCCGGGUAAGUGUGAAUAGUCUGCAUGCCGCCGGGCGCCAUGCCUGCAGGUCGACUCUAGAAAACAUG
[9]
  binding signal: 2.24 log2 enrichment (interaction score)
[20]
  binding signal: 2.77 log2 enrichment (interaction score)
[19]
  binding signal: 2.79 log2 enrichment (interaction score)
[12]
  binding signal: 3.42 log2 enrichment (interaction score)
